From the supplement of paper PMC12636033
± gives the standard deviation of the averaged measurements. In all, about 33,000 sequences were measured (“E-score (rank enrichment, -0.5 to 0.5)”: median about -0.0068, highest 2% from about 0.24 on). The sample as a whole holds a higher share of the highest values than the screen did.

tested on: muMax20 (Max(13-93) K31hArg/K57hArg, M65Nle); experiment: PBM 8-mer E-score (E-score (rank enrichment, -0.5 to 0.5)); higher = stronger preferential binding
Procedure: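 Protein binding microarray (universal PBM chip covering all 10-mers in fixed probe flanks) with chemically synthesized human Max(13-93) bHLH-LZ analogs (not full-length Max) bearing noncanonical residues (hArg, Tha, Aib, Nle at 65) and aromatic Cys staples. Read-out per 8-mer (and its reverse complement): E-score (rank-based enrichment, -0.5 to 0.5) and Z-score of median probe intensity.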

Sequence | PBM 8-mer E-score
CCATCAGC | -0.0581 ± 0.017
AGAACTAC | 0.126 ± 0.015
TCACTCAA | 0.0768 ± 0.022
GCATGTAC | 0.15 ± 0.081
ATAAGAAC | 0.24 ± 0.081
ATAGTTAA | 0.261 ± 0.0096
ATACAGTC | 0.0784 ± 0.094
ACGTGAAT | 0.235 ± 0.083
CGTATCTA | -0.0745 ± 0.11
AACGTGGT | 0.285 ± 0.029
CCCAGAGC | -0.115 ± 0.017
GTAGCTCA | -0.0957 ± 0.0039
AGCTTTGC | -0.066 ± 0.034
AGGTCTGA | -0.112 ± 0.11
CATATTTC | 0.133 ± 0.0054
AGGCACAA | 0.00764 ± 0.053
TAAACACA | 0.218 ± 0.043
AGTAGCTC | -0.0686 ± 0.0062
AATACATT | 0.158 ± 0.021
ATTTAGAC | 0.0494 ± 0.067
CAATAACG | 0.0808 ± 0.07
GTATTGAA | 0.209 ± 0.047
ACGTGCGC | 0.241 ± 0.014
TCTAAACA | 0.16 ± 0.033
AACGAATT | 0.236 ± 0.0088

Sequence | PBM 8-mer E-score
CTCATGTA | 0.0357 ± 0.054
CACATATG | 0.131 ± 0.036
CATACATA | 0.163 ± 0.068
ACGACTCA | -0.0769 ± 0.055
ATGGTAAG | 0.0283 ± 0.054
GAGCCTAA | -0.0774 ± 0.0028
CATGTGTC | 0.117 ± 0.14
GACCACAC | 0.0455 ± 0.029
CTATGATA | -0.0149 ± 0.015
AGTTATAA | 0.181 ± 0.096
AATTATTC | 0.101 ± 0.071
AAACGTGG | 0.201 ± 0.0053
ACTGGACT | -0.0734 ± 0.014
CGATGCGA | -0.117 ± 0.088
GGGCTTGA | -0.165 ± 0.025
ACGTGACA | 0.312 ± 0.043
CTCCGGAG | -0.227 ± 0.079
CATATTAG | 0.121 ± 0.053
AAAACAGG | -0.0042 ± 0.15
AGCTTAAC | -0.126 ± 0.1
ATAATTTG | 0.167 ± 0.077
CTCTAGTA | 0.118 ± 0.0018
AATGACAA | 0.241 ± 0.033
GCCCCTAC | 0.00167 ± 0.035
AATTGCCA | 0.0456 ± 0.0012

Sequence | PBM 8-mer E-score
AGCATTAA | 0.232 ± 0.0024
GGGCGCCC | -0.131 ± 0.0098
GAACCGAA | 0.0388 ± 0.025
AATCCTGA | -0.167 ± 0.053
AACATAAT | 0.31 ± 0.035
CTCGTCCA | -0.0336 ± 0.048
CATAATTA | 0.237 ± 0.031
GTTAACTA | 0.213 ± 0.0029
ATAAGAAA | 0.141 ± 0.043
GAGGGGCC | -0.0409 ± 0.045
CGGGGCGA | -0.112 ± 0.037
ATGTATAA | 0.268 ± 0.022
AGGTGGTG | 0.0398 ± 0.076
CTTGGAGC | -0.103 ± 0.13
GAGTGACC | -0.141 ± 0.015
TACGATAA | 0.247 ± 0.0037
ACTAGAGG | 0.113 ± 0.047
ATACTTCA | 0.0693 ± 0.032
CAATTTGA | 0.246 ± 0.051
AATACAAA | 0.343 ± 0.042
CATTGACC | 0.105 ± 0.047
GGGTAATA | 0.117 ± 0.078
ATAACACC | 0.134 ± 0.014
CTCTTCGA | 0.0225 ± 0.082
ACAGAGCC | -0.0681 ± 0.01

Sequence | PBM 8-mer E-score
ATAAGAAT | 0.165 ± 0.04
CATTAGTA | 0.0251 ± 0.027
AACATTGT | 0.236 ± 0.013
AAGTGGAT | 0.00777 ± 0.081
TAGGCCCA | -0.123 ± 0.016
ATAACATG | 0.199 ± 0.064
ATATGATA | 0.273 ± 0.081
AGACCTGG | -0.177 ± 0.069
ATCAATTC | 0.172 ± 0.013
AAAAAATA | 0.271 ± 0.019
CATATGAA | 0.0777 ± 0.049
AGCATTTC | 0.141 ± 0.0034
GTTATAAC | 0.187 ± 0.11
CTAGATTA | 0.104 ± 0.021
AACTTCTC | -0.0128 ± 0.016
CGCAGGGA | -0.135 ± 0.074
TAATAACA | 0.124 ± 0.0069
GGATAATA | 0.0335 ± 0.0051
AAATTCCA | 0.254 ± 0.0063
ATATATGA | 0.218 ± 0.069
CCACGGGG | -0.281 ± 0.017
AACTACGA | 0.0584 ± 0.13
CCCCCGAC | -0.232 ± 0.054
GGGTCAAC | -0.0771 ± 0.079
CATTTTAC | 0.188 ± 0.026

Sequence | PBM 8-mer E-score
CACGTGGC | 0.442 ± 0.068
ATTGTATC | 0.304 ± 0.027
CGAGCAGC | -0.0303 ± 0.083
TCAGGTAA | 0.0683 ± 0.047
CAAAGCTC | -0.178 ± 0.079
ATCATAAT | 0.288 ± 0.047
ATTGAAAA | 0.306 ± 0.03
GTTTCCTA | 0.307 ± 0.033
ACCTGGCG | -0.256 ± 0.014
ATGGACTA | 0.128 ± 0.015
AATCTTTG | 0.0923 ± 0.013
ATAAATAT | 0.319 ± 0.01
CTCGGTTC | -0.185 ± 0.018
ACAATCAT | 0.273 ± 0.042
CGAGTAAA | 0.0289 ± 0.1
CATGTGAC | 0.314 ± 0.075
GCGATTAA | 0.14 ± 0.13
CTATGGTC | -0.125 ± 0.061
AATAGGGA | 0.142 ± 0.022
ATCTCAAT | 0.0437 ± 0.22
CTGTGGGA | -0.0483 ± 0.025
CATCGAGC | -0.0831 ± 0.0056
AGTTGAAG | 0.0533 ± 0.067
AAACATGT | 0.331 ± 0.04
TGCAAGCA | -0.0637 ± 0.018

Sequence | PBM 8-mer E-score
ATACTTTG | 0.107 ± 0.036
AAATATAT | 0.2435 ± 0.0013
AGCATGTA | 0.228 ± 0.034
AATCAGCG | -0.0368 ± 0.011
ATAGAGCC | -0.106 ± 0.093
GGAATCGA | -0.191 ± 0.065
CCCGCAGC | -0.278 ± 0.086
GACCACGC | 0.121 ± 0.055
AATGCTAA | 0.12 ± 0.033
CTGCTGCC | -0.156 ± 0.007
ATTAAACA | 0.132 ± 0.15
ATACATAT | 0.254 ± 0.075
CCGTAAAG | 0.104 ± 0.11
ACACGCGT | 0.238 ± 0.014
ATATGCTC | 0.171 ± 0.015
CTAATAAG | 0.119 ± 0.044
CAAAGATG | 0.0977 ± 0.0035
ACGCACGA | 0.0808 ± 0.025
AATCACAG | -0.113 ± 0.046
ACATGGTG | 0.241 ± 0.053
ATGCGCAT | 0.295 ± 0.03
ACGTGTCA | 0.278 ± 0.094
CACCGGCA | -0.12 ± 0.023
GCCCTCGA | -0.118 ± 0.0058
AGGTTAGG | 0.0305 ± 0.073

Sequence | PBM 8-mer E-score
ATCAATTA | 0.229 ± 0.068
CCCGCACG | -0.0959 ± 0.058
CATAAAAA | 0.254 ± 0.044
TGAATCCA | 0.0507 ± 0.048
CCTAAGAC | 0.0353 ± 0.033
CTCTATTC | 0.00532 ± 0.064
ATTATATA | 0.242 ± 0.03
CATGGTCC | -0.136 ± 0.14
CAATACTA | 0.16 ± 0.062
CTAGGCGA | -0.155 ± 0.071
AACCACGT | 0.369 ± 0.057
ATTAAGCA | 0.105 ± 0.11
AATGGATC | -0.167 ± 0.0063
ATTTCCTA | 0.137 ± 0.029
TACCCCAA | 0.157 ± 0.005
GACGGGGA | -0.043 ± 0.026
GCCAAGAA | 0.106 ± 0.011
TAATAAAA | 0.246 ± 0.0097
ACGTGAAA | 0.249 ± 0.083
CTATCTTC | 0.137 ± 0.013
GTCGAGGA | -0.115 ± 0.0082
AAGAACTC | -0.0481 ± 0.11
CGAACCTC | 0.00719 ± 0.0044
GGGCTAAC | -0.0713 ± 0.048
GTCTTAGA | -0.0878 ± 0.12
